{
  "source": "the supplement of paper PMC11219838",
  "details_in_all_cases": "60 µM; 5 days; temperature: 20 °C",
  "key": {"Meloidogyne hapla J2": {"tested_on": "Meloidogyne hapla J2", "assay": "proportion of mobile M. hapla J2 relative to DMSO control (fraction of DMSO control); higher = more viable, less nematicidal, active = 0.7 or less", "summary_of_the_method": "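Two biological replicates were run and averaged, each on 96-well plates in which about 25 M. hapla J2 sat in distilled water per well. Compound was pinned in to give 60 µM final and 0.6% v/v DMSO, and the sealed plates were shaken at 200 rpm and 20 °C for 5 days before 2 µL 1 M NaOH was added. Mobility was scored microscopically and divided by the mean from the plate's DMSO-only wells, of which there were eight.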"}, "[1]": {"tested_on": "Caenorhabditis elegans dauer (daf-2(e1370))", "assay": "proportion of mobile C. elegans dauer larvae relative to DMSO control (fraction of DMSO control); higher = more viable, less nematicidal, active = 0.63 or less; extreme values may be limits of the assay", "summary_of_the_method": "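The proportion of mobile worms, relative to DMSO wells, was scored by dissection microscope and averaged over two biological replicates. Worms were C. elegans dauers, about 20 per well in liquid NGM in 96-well plates, generated from synchronized larvae on MYOB plates with E. coli OP50 at 25 °C for 48 h. They were treated with compound pinned to 60 µM final (0.6% v/v DMSO) and kept in sealed plates shaken at 200 rpm for 5 days at 20 °C.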"}, "Ditylenchus dipsaci": {"tested_on": "Ditylenchus dipsaci", "assay": "proportion of mobile D. dipsaci (mixed stage) relative to DMSO control (fraction of DMSO control); higher = more viable, less nematicidal, active = 0.86 or less; extreme values may be limits of the assay", "summary_of_the_method": "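The worms, D. dipsaci raised on pea plants in Gamborg B-5 agar, were recovered through a filter funnel into water. Each well of a 96-well plate then held about 20 of them in distilled water plus pinned compound at 60 µM final (0.6% v/v DMSO), and the sealed plates were shaken at 200 rpm at 20 °C for 5 days. Following addition of 2 µL 1 M NaOH, mobile worms were counted by microscopy, and mobility was expressed against DMSO controls as the average of two biological replicates.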"}},
  "note": "Unmarked numbers belong to inactive results.",
  "data": [
    {"smiles": "Cc1cccc(-c2nnc(SCC(=O)Nc3ccc(Br)c(C)c3C)o2)c1", "values": [
      {"measurement": "proportion of mobile M. hapla J2", "setting": "Meloidogyne hapla J2", "result": 1},
      {"measurement": "proportion of mobile C. elegans dauer larvae", "setting": "[1]", "result": 1},
      {"measurement": "proportion of mobile D. dipsaci", "setting": "Ditylenchus dipsaci", "result": 1}
    ]},
    {"smiles": "Brc1ccc(CSc2nnc(-c3ccncc3)o2)cc1", "values": [
      {"measurement": "proportion of mobile M. hapla J2", "setting": "Meloidogyne hapla J2", "result": 1.01},
      {"measurement": "proportion of mobile C. elegans dauer larvae", "setting": "[1]", "result": 1},
      {"measurement": "proportion of mobile D. dipsaci", "setting": "Ditylenchus dipsaci", "result": 1}
    ]},
    {"smiles": "Cc1ccc(C(=O)CSc2nnc(-c3ccccc3)o2)cc1", "values": [
      {"measurement": "proportion of mobile M. hapla J2", "setting": "Meloidogyne hapla J2", "result": 0.968},
      {"measurement": "proportion of mobile C. elegans dauer larvae", "setting": "[1]", "result": 1},
      {"measurement": "proportion of mobile D. dipsaci", "setting": "Ditylenchus dipsaci", "result": 1}
    ]},
    {"smiles": "CCc1ccc(C(=O)Nc2ccccc2-c2nc(-c3ccncc3)no2)cc1", "values": [
      {"measurement": "proportion of mobile M. hapla J2", "setting": "Meloidogyne hapla J2", "result": 1},
      {"measurement": "proportion of mobile C. elegans dauer larvae", "setting": "[1]", "result": 1},
      {"measurement": "proportion of mobile D. dipsaci", "setting": "Ditylenchus dipsaci", "result": 1}
    ]},
    {"smiles": "CC(Oc1ccccc1)c1nc(-c2ccccn2)no1", "note": "(centres undefined)", "values": [
      {"measurement": "proportion of mobile M. hapla J2", "setting": "Meloidogyne hapla J2", "result": 0.937},
      {"measurement": "proportion of mobile C. elegans dauer larvae", "setting": "[1]", "result": 1},
      {"measurement": "proportion of mobile D. dipsaci", "setting": "Ditylenchus dipsaci", "result": 1}
    ]},
    {"smiles": "Clc1ccc(OCc2nc(-c3ccccn3)no2)c(Br)c1", "values": [
      {"measurement": "proportion of mobile M. hapla J2", "setting": "Meloidogyne hapla J2", "result": 1.04},
      {"measurement": "proportion of mobile C. elegans dauer larvae", "setting": "[1]", "result": 1},
      {"measurement": "proportion of mobile D. dipsaci", "setting": "Ditylenchus dipsaci", "result": 1}
    ]},
    {"smiles": "Clc1cc(Br)ccc1OCc1nc(-c2ccccc2)no1", "values": [
      {"measurement": "proportion of mobile M. hapla J2", "setting": "Meloidogyne hapla J2", "result": 0.818},
      {"measurement": "proportion of mobile C. elegans dauer larvae", "setting": "[1]", "result": 1},
      {"measurement": "proportion of mobile D. dipsaci", "setting": "Ditylenchus dipsaci", "result": 1}
    ]},
    {"smiles": "COc1ccc(-c2nnc(SCC(=O)Nc3ccc(C(C)C)cc3)o2)cc1", "values": [
      {"measurement": "proportion of mobile M. hapla J2", "setting": "Meloidogyne hapla J2", "result": 0.967},
      {"measurement": "proportion of mobile C. elegans dauer larvae", "setting": "[1]", "result": 1},
      {"measurement": "proportion of mobile D. dipsaci", "setting": "Ditylenchus dipsaci", "result": 1}
    ]},
    {"smiles": "c1coc(-c2nnc(-c3ccco3)o2)c1", "values": [
      {"measurement": "proportion of mobile M. hapla J2", "setting": "Meloidogyne hapla J2", "result": 1.03},
      {"measurement": "proportion of mobile C. elegans dauer larvae", "setting": "[1]", "result": 1},
      {"measurement": "proportion of mobile D. dipsaci", "setting": "Ditylenchus dipsaci", "result": 1}
    ]},
    {"smiles": "Cc1cccc(-c2noc(COc3ccc(C)c(C)c3)n2)c1", "values": [
      {"measurement": "proportion of mobile M. hapla J2", "setting": "Meloidogyne hapla J2", "result": 1.04},
      {"measurement": "proportion of mobile C. elegans dauer larvae", "setting": "[1]", "result": 1},
      {"measurement": "proportion of mobile D. dipsaci", "setting": "Ditylenchus dipsaci", "result": 1}
    ]},
    {"smiles": "CC(C)(C)c1ccc(-c2noc(COc3ccccc3)n2)cc1", "values": [
      {"measurement": "proportion of mobile M. hapla J2", "setting": "Meloidogyne hapla J2", "result": 0.776},
      {"measurement": "proportion of mobile C. elegans dauer larvae", "setting": "[1]", "result": 1},
      {"measurement": "proportion of mobile D. dipsaci", "setting": "Ditylenchus dipsaci", "result": 1}
    ]},
    {"smiles": "C=CCOc1ccc(-c2nc(-c3cccnc3)no2)cc1", "values": [
      {"measurement": "proportion of mobile M. hapla J2", "setting": "Meloidogyne hapla J2", "result": 0.965},
      {"measurement": "proportion of mobile C. elegans dauer larvae", "setting": "[1]", "result": "0.5 (active)"},
      {"measurement": "proportion of mobile D. dipsaci", "setting": "Ditylenchus dipsaci", "result": "0.5 (active)"}
    ]},
    {"smiles": "O=C(CSc1nnc(-c2ccco2)o1)Nc1ccc(F)cc1", "values": [
      {"measurement": "proportion of mobile M. hapla J2", "setting": "Meloidogyne hapla J2", "result": 0.939},
      {"measurement": "proportion of mobile C. elegans dauer larvae", "setting": "[1]", "result": 1},
      {"measurement": "proportion of mobile D. dipsaci", "setting": "Ditylenchus dipsaci", "result": 1}
    ]}
  ]
}
